Assay outcomes from PubChem.
Shown are actives, neighbours in structure and some others; about 2.7% of the full set was active somewhere.
TRPM1 prom inh: inhibitors of MITF-driven TRPM1 promoter in melanoma cells; SK-MEL-5 TRPM1 promoter luciferase, 24 h; inhibition, % at 12.5 µM; 0.83% of 330,000 active; AID 488899;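 active = mean inhibition across replicates of 60% or more, whatever share of single replicates reaches that level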
Peg3 promoter: reduces Peg3 promoter-driven luciferase expression in HeLa | HeLa PEG-Prom luciferase reporter, luminescence, overnight | inhibition, % at 20 µM | 1.7% of 360,000 active | AID 588405;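 active = inhibition of at least 50% at 20 µM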
HIF-2a inh: blocks HIF-2a reporter activity; 786-0 RCC cells HIF-2a reporter, luciferase luminescence, overnight; inhibition, % at 18.8 µM; 0.72% of 360,000 active; AID 624352;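 active = inhibition of the luminescence signal of 40% or more relative to plate controls, in a single-dose primary screen at 18.75 µM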
KKLEB tox: counter-screen for CF NF-kB inhibitors: cytotoxicity | activity change (cytotoxicity), % at 5 µM | KKLEB CF airway cells viability, ATPlite luminescence, overnight; active compounds read low; cells stimulated with P. aeruginosa culture filtrate | 0.36% of 360,000 active;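 active = corrected activity change at or below -50% at 5 µM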
CF NFkB block: blocks PAF-induced NF-kB reporter in cystic fibrosis cells; KKLEB NF-kB-GFP reporter, GFP fluorescence overnight; inhibition, % at 5 µM; 0.86% of 360,000 active;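 active = at least 50% inhibition at 5 µM, scaled per plate between neutral and stimulator controls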;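 also: PAF is a Pseudomonas aeruginosa culture filtrate used as stimulus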
Shn3 3UTR inh: inhibitors of Schnurri-3 3'UTR reporter in osteoblasts; Clone20 osteoblast Shn3 3'UTR firefly luciferase, 24 h; inhibition, % at 12.5 µM; 0.52% of 360,000 active;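 active = mean inhibition of at least 75% with every replicate also reaching 75%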
Each line names hits and unclear results; the compound was inactive in the other large screens.

CCOC(=O)C1=C(c2ccccc2)NC(N)=NC1c1ccc(OCc2ccc(Cl)cc2)c(OC)c1 (stereo unspecified)	Peg3 promoter 110
O=C(Nc1nc2c(F)cc(F)cc2s1)c1ccco1	none (no result: TRPM1 prom inh)
O=C(CN1C(=O)C2CC=CCC2C1=O)Nc1nc(-c2ccc(F)c(F)c2)cs1 (stereo unspecified)	none
CCOC(=O)/C(C)=N/NC(=O)c1ccc([N+](=O)[O-])cc1	none
CCOCCn1ccc2c(OCC(=O)Nc3ccc(OC)c(OC)c3)cccc2c1=O	none
COc1cc(-c2nnc(COC(=O)c3ccc([N+](=O)[O-])o3)o2)cc(OC)c1OC	none (no result: TRPM1 prom inh)
Cc1ccc2occ(/C=N/NC(N)=S)c(=O)c2c1	none
O=C1C(Cl)=C(N2CCCCC2)C(=O)C(Cl)=C1c1cnc(N2CCCCC2)s1	TRPM1 prom inh 101, Peg3 promoter 58, HIF-2a inh 45
Cc1cc(C(C#N)c2ccc(Cl)cc2)c(Cl)cc1NC(=O)c1cc(I)cc(I)c1O (stereo unspecified)	CF NFkB block 62
[O-][N+]1=c2ccc(Nc3ccccc3)cc2=NC12CCCCC2	TRPM1 prom inh 61, Peg3 promoter 104, CF NFkB block 85
COc1cc(/C=C(/C#N)C(=O)NCCc2c[nH]c3ccccc23)ccc1OCc1ccccc1F	Peg3 promoter 89
CN(Cc1ccc(Cl)c(Cl)c1)C(c1cc2ccccc2o1)c1nnnn1C(C)(C)C (stereo unspecified)	none (no result: TRPM1 prom inh, Peg3 promoter, KKLEB tox, CF NFkB block, Shn3 3UTR inh)
COc1cc(-c2nc(C(=O)NCC3CCCO3)cc3c2[nH]c2ccccc23)cc(OC)c1OC (stereo unspecified)	Peg3 promoter 56.6
O=c1c2ccccc2nc(/C=C/c2ccc([N+](=O)[O-])cc2)n1CCCO	none
CC(=O)N1CCOC12CCN(Cc1ccccc1)CC2	none (no result: TRPM1 prom inh)
NC(=O)c1cccc(Nc2nc(C(N)Cc3ccc(C(F)(F)F)cc3)cs2)n1 (stereo unspecified)	none (no result: TRPM1 prom inh)
COc1ccc(/C=C2\SC(=S)N(CCC(=O)Nc3cccc(O)c3)C2=O)cc1OC	none
O=C(O)CSCC(=O)Nc1ccc(Cl)cc1C(F)(F)F	none
CCCCN(C)c1c(C)nc2ccc(C(=O)NCc3ccc4c(c3)OCO4)cn12	none (no result: TRPM1 prom inh)
C[C@@H]1CCCCO[C@H](CN(C)Cc2ccccc2)[C@@H](C)CN([C@H](C)CO)C(=O)c2cc(NC(=O)c3ccccc3)ccc2O1	Shn3 3UTR inh 90 (no result: TRPM1 prom inh)
CC(C)N(CC(=O)Nc1ccc(Cl)cc1C(F)(F)F)C(=O)CCl	Peg3 promoter 65
Cc1ccc2c(c1)N(C)/C(=C/c1cccc[n+]1C)S2	Shn3 3UTR inh 88
Cc1nc2c(OCc3ccc(C#N)cc3)cccn2c1N(C)C(=O)CCC1CCCC1	none (no result: TRPM1 prom inh)
CC(C)n1nnnc1C1c2ccccc2C(=O)N1CCOc1ccccc1 (stereo unspecified)	none (no result: TRPM1 prom inh, Peg3 promoter, KKLEB tox, CF NFkB block, Shn3 3UTR inh)
COC(=O)[C@@]12C[C@@H](CC(=O)N3CCCCC3)C(=O)N(Cc3ccco3)C1=CCC(C)(C)C2	none (no result: TRPM1 prom inh, Peg3 promoter, KKLEB tox, CF NFkB block, Shn3 3UTR inh)
COc1cccc(-c2cnc3c(NC=O)cc(-c4ccc(O)c(OC)c4)cn23)c1	Peg3 promoter 69 (no result: TRPM1 prom inh)
O=C(CCl)Nc1cn(-c2ccccc2)nc1-c1ccccc1	TRPM1 prom inh 74, Peg3 promoter 84, KKLEB tox -71
CN(C)S(=O)(=O)c1cccc(NC(=S)N/N=C/c2cc(Br)ccc2O)c1	TRPM1 prom inh 67, Peg3 promoter 54, Shn3 3UTR inh 91
O=C1C=C(N2CCCCC2)c2ccccc2C1=O	Peg3 promoter 100.0, HIF-2a inh 46.4, KKLEB tox -77.1, CF NFkB block 100.4 (no result: TRPM1 prom inh)
Cn1c(=O)n(C)c2cc([N+](=O)[O-])c(N3CCN(S(=O)(=O)c4ccc(C(C)(C)C)cc4)CC3)cc21	Shn3 3UTR inh 85
CCOC(=O)[C@]12CCC=C1N(Cc1ccco1)C(=O)[C@H](CC(=O)N1CCN(C(=O)c3ccco3)CC1)C2	none (no result: TRPM1 prom inh, Peg3 promoter, KKLEB tox, CF NFkB block, Shn3 3UTR inh)
Cc1ccc(NC(=O)c2cc(-n3cnnc3)ccc2Cl)cc1	none
O=C1Cc2c([nH]c3ccc([N+](=O)[O-])cc23)-c2ccccc2N1	Peg3 promoter 108, CF NFkB block 84
C=CCn1cnc2c(c1=O)c1nc3ccccc3nc1n2/N=C/c1cccc(OC)c1OC	Peg3 promoter 61.1
CCc1nc2ccc(C(=O)N(C)CCCN(C)C)cn2c1N(C)Cc1cc2ccccc2s1	none (no result: TRPM1 prom inh)
CC(=O)N1c2ccc(S(=O)(=O)N3CCC(C(=O)Nc4cccc(C(F)(F)F)c4)CC3)cc2CC1C (stereo unspecified)	Shn3 3UTR inh 93
Cc1cc(C)c(C(N)=O)c(SCC(=O)c2cc(C)n(-c3cc(C)on3)c2C)n1	Shn3 3UTR inh 90
Cc1ccccc1NC(=O)Nc1nc(C(N)c2ccccc2)cs1 (stereo unspecified)	none (no result: TRPM1 prom inh)
O=C(N/N=C/c1ccc([N+](=O)[O-])o1)c1cc2ccccc2o1	TRPM1 prom inh 98
O=c1ccoc2ccccc12	none (no result: TRPM1 prom inh)
O=C1NC[C@@H](c2ccccc2)OC(=O)[C@H](Cc2ccc(F)cc2)C/C=C\C[C@H]1CC(=O)N(CCO)Cc1ccccc1	none
CCC1C(=NO)C(CC)C(c2ccccc2)NC1c1ccccc1 (stereo unspecified)	Peg3 promoter 63.8
Cc1ccc(/C=C/C(=O)NCCCN2CCN(CCCNC(=O)/C=C/c3ccc(C)cc3)CC2)cc1	none
Cc1cnc2ccc(F)cc2c1	none (no result: TRPM1 prom inh)
Cc1ccc(C2C(/C=C3/SC(=S)NC3=O)=C(c3cccs3)Oc3ccccc32)cc1 (stereo unspecified)	CF NFkB block 64
Cc1ccc(NC(=O)c2ccc(OCC3CCCO3)cc2)nc1 (stereo unspecified)	none
COc1ccccc1CNC(=O)Nc1nnc([C@H]2C[C@H](O)[C@@H](CO)O2)s1	none (no result: TRPM1 prom inh)
O=C(NCC1CCCO1)C(c1cccs1)N(Cc1ccccc1Cl)C(=O)c1ccc(-c2ccccc2)[nH]1 (stereo unspecified)	Peg3 promoter 80
CC1=C(C(=O)N(C)C)CC(CC(=O)NC2CCCCC2)C(=O)N1CCCN1CCCC1=O (stereo unspecified)	Peg3 promoter 60 (no result: TRPM1 prom inh)
COc1cncc(C#Cc2ccccn2)c1	none (no result: TRPM1 prom inh, Peg3 promoter, KKLEB tox, CF NFkB block, Shn3 3UTR inh)
C=CCn1c(C)cc(C2=NNC(=Nc3ccc(C)cc3)SC2)c1C	none
COc1ccc(C(=O)NC(=S)NNC(=O)[C@H]2C[C@@H]2c2ccccc2)cc1OC	Peg3 promoter 61
Cc1cccc(N(Cc2ccccc2)C(=O)CCl)c1	Peg3 promoter 59, KKLEB tox -107, CF NFkB block 96
CCOC(=O)/C(N=Nc1ccc(F)cc1)=C(/O)c1ccc([N+](=O)[O-])cc1	CF NFkB block 67
CCc1nnc(N/N=C/c2cc(Br)c(O)cc2O)n1N	none
COc1cc(NC(=O)c2ccc(F)cc2)c(OC)cc1Cl	none
CCc1nc2ccc(C(=O)NCCc3c[nH]c4ccccc34)cn2c1N(C)CCCc1ccccc1	Peg3 promoter 61 (no result: TRPM1 prom inh)
